Screening results: PubChem BioAssay, Broad Institute
This excerpt belongs to a sample that is enriched for hits.
BL2 CD40 inh = CD40 pathway inhibition in BL2 cells; hit rate 0.94% among 83,000; inhibition, % at 10 µM; BL2 NF-kB luciferase reporter, CD40L-induced, 4 h;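 active = mean inhibition of at least 50% with a set share of replicates also reaching that level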;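 also: 0% = neutral control wells and 100% = IKK inhibitor VII at 50 µM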
* = called active by the depositor; [ ] = another dose, or the depositor's remark.

SMILES	BL2 CD40 inh
CC(C)NC(=O)N1C[C@@H]2C(c3ccc(Br)cc3)[C@H](C1)N2C (some centres not stated)	-3.8
O=C(Cc1cccnc1)N1CCCCN2[C@H](C1)[C@H](c1ccc(C#CC3(O)CCCC3)cc1)[C@@H]2CO	2.2[25 µM]
COC(=O)C1=C(C(=O)OC)C2OC1c1cc3ccccc3cc12	102.5*
C[C@]12CCC3C(CC[C@H]4C[C@@H](O)CC[C@]34C)C1C[C@@H](O)[C@@H]2O (some centres not stated)	1.1
N#Cc1ccc(-c2ccc([C@H]3[C@H]4CN(C(=O)Cc5ccccc5)CCCCN4[C@H]3CO)cc2)cc1	0.8[25 µM]
COc1ccc(OC(=O)N(C)C[C@H]2OCc3ccccc3-c3c(n(C)c4ccccc34)C(=O)N([C@H](C)CO)C[C@@H]2C)cc1	-2.6
COC(=O)[C@H]1[C@H](CO)[C@H]2Cn3c(ccc(-c4cccc(F)c4)c3=O)[C@@H]1N2Cc1ccncc1	-7.1[25 µM]
CC(C)NC(=O)N1C[C@@H]2C(c3ccccc3)[C@H](C1)N2C (some centres not stated)	13.2
CC(=O)OC1CC2(O)C3CCC4CC(O)CCC4(C)C3CCC2(C)C1C1=CC(=O)OC1 (configuration not stated)	75.0*
C[C@]12CC[C@@H](O)C[C@@H]1CC[C@@H]1[C@@H]2CC[C@]2(C)C(=O)CC[C@@H]12	11.9
O=C1NC2C(=CC(O)C(O)C2O)c2cc3c(c(O)c21)OCO3 (configuration not stated)	107.5*
CS(=O)(=O)N1CC2NC(C1)C2c1ccc(Br)cc1 (configuration not stated)	-4.6
CC1=C(O)C(=O)C=C2C1=CC=C1C2(C)CCC2(C)C3CC(C)(C(=O)O)CCC3(C)CCC12C (configuration not stated)	109.7*
O=C(O)[C@H]1[C@H](CO)[C@H]2Cn3c(ccc(-c4ccncc4)c3=O)[C@@H]1N2S(=O)(=O)c1ccccc1F	1.2[25 µM]
O=C(Cc1ccccn1)N1CCCCN2[C@H](CO)[C@H](c3ccc(Br)cc3)[C@@H]2C1	3.4[25 µM]
COC(=O)[C@@H]1[C@@H](CO)[C@@H]2Cn3c(ccc(-c4ccccc4F)c3=O)[C@H]1N2C(C)=O	-1.9[25 µM]
CC=Cc1ccc2n(c1=O)C[C@H]1[C@H](CO)[C@@H](C(=O)N(C)C)[C@@H]2N1C (mixture of isomers)	0.4
COC(=O)[C@H]1[C@H](CO)[C@H]2Cn3c(ccc(-c4cccc(F)c4)c3=O)[C@@H]1N2C(=O)CC1CC1	2.3[25 µM]
CC(C)NC(C)C(=O)c1ccc2ccccc2c1 (configuration not stated)	9.4
CCN(CC)C(=O)c1ccc(NC(=O)c2ccc(N3CCCC3=O)cc2)cc1	15.8
CCCNC(=O)[C@@H]1[C@@H](CO)[C@@H]2Cn3c(cccc3=O)[C@@H]2N1C	-3.9
O=[N+]([O-])c1ccc(N2CCCCC2)c2ncccc12	-8.1
O=C1CNC[C@@H]2[C@H](c3ccc(Br)cc3)[C@H](CO)N12	-13.5[25 µM]
COC(=O)[C@@H]1[C@@H](CO)[C@@H]2Cn3c(ccc(-c4cccc(F)c4)c3=O)[C@H]1N2Cc1cccnc1	-9.2[25 µM]
Cn1ncnc2c(=O)n(C)c(=O)nc1-2	86.0*
SMILES	BL2 CD40 inh
COC(=O)[C@H]1[C@H](CO)[C@H]2Cn3c(ccc(-c4cccc(F)c4)c3=O)[C@@H]1N2Cc1cccnc1	-18.1[25 µM]
CC(=O)C1CCC2C3CCC4CC(O)CCC4(C)C3CCC12C#N (configuration not stated)	1.1
C=CCN1[C@@H]2CN(CC(F)(F)F)C[C@H]1C2c1ccc(Br)cc1 (some centres not stated)	-7.1
CCN(CC)C(=O)c1ccc(NC(=O)c2cccc(S(=O)(=O)N3CCN(Cc4ccccc4)CC3)c2)cc1	17.5
CCN1C[C@]2(COC)CCC(OC)[C@@]34C5C[C@]6(O)[C@H](OC(=O)c7ccc(OC)cc7)C5[C@@](OC(C)=O)(C[C@H]6OC)[C@@H]([C@H](OC)C23)[C@@H]14 (some centres not stated)	11.1[25 µM]
CC(C)NC(=O)N1[C@@H]2Cn3c(ccc(-c4cccc(C(=O)N(C)C)c4)c3=O)[C@H]1[C@@H](C(=O)O)[C@@H]2CO	4.3[25 µM]
C[C@]12CC[C@H](O)C[C@H]1CC[C@@H]1[C@@H]2CC[C@]2(C)[C@@H](c3ccc(=O)oc3)CC[C@]12O	58.2*[25 µM]
COC(=O)[C@H]1[C@H](CO)[C@H]2Cn3c(ccc(C4=CCCCC4)c3=O)[C@@H]1N2CCc1ccccc1	8.7[25 µM]
C[C@]12CC[C@H](O)C[C@@H]1CC[C@H]1[C@H]3CCC(=O)[C@@]3(C)CC[C@@H]12	2.1
CN1[C@@H]2CNc3ccccc3[C@@H]2[C@@H]1CO	4.6[25 µM]
O=[N+]([O-])c1ccc(N2CCOCC2)c2c1no[n+]2[O-]	86.0*
CC(C)(C)n1cc(C(=O)c2ccc3ccccc3c2O)cn1	54.5*
O=C(Cc1ccncc1)N1CCCCN2[C@H](CO)[C@H](c3ccc(C#Cc4ccccc4F)cc3)[C@@H]2C1	-12.0[25 µM]
CC1OC(OC2C(O)CC(OC3C(O)CC(OC4CCC5(C)C(CCC6C5CCC5(C)C(C7=CC(=O)OC7)C(O)CC65O)C4)OC3C)OC2C)CC(O)C1O (configuration not stated)	57.6*
O=[N+]([O-])c1ccc(N2CC2)c([N+](=O)[O-])c1	0.8
